ALR H2O2 inh – human ALR oxidase inhibition via reduced H2O2 | P55789 | purified ALR, DTT oxidation, H2O2 HRP-luminol luminescence | inhibition, % (test concentration not listed) | hit rate 3.8% among 290,000;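 active = mean replicate inhibition above about 79%, with every replicate also reaching it, limit read from the data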
Target sequence (P55789 whole entry, looked up): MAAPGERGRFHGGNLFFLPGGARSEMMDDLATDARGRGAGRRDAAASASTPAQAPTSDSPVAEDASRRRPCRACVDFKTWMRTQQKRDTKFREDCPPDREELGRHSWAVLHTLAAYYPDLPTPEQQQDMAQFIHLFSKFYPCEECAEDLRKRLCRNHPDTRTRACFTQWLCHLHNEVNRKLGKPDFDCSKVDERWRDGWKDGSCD
HIF act – HIF pathway transcriptional activation; U2OS HRE-luciferase reporter, luminescence; normalized: DMSO 0%, desferrioxamine 100%; activation, % at 7.5 µM (by protocol); hit rate 0.32% among 300,000;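 active = mean activation of at least 10% of the iron chelator positive control signal, with at least half of replicates also reaching 10%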
AI-2 QS modul – Vibrio harveyi AI-2 quorum sensing modulation. activity change, % at 7.5 µM. hit rate 0.4% among 300,000. Vibrio harveyi JMH597 AI-2 luminescence/OD600 ratio, 9 h; active compounds read low; strain lacks LuxN and CqsS sensors; 0 = neutral-control median. AID 2094; in the data active = activity change below about -75%, passing the limit was not always enough;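 note: luminescence divided by OD600 gain over 9 h not by final OD600 alone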
Mot1-301 SUMO – SUMOylation pathway inhibition by Mot1-301 growth rescue. AID 2716. hit rate 1% among 320,000. S. cerevisiae Mot1-301 growth rescue, ATP luminescence, 38.5C; percent above DMSO median, 100 means doubled. growth rescue, % at 18.8 µM;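 active = every valid replicate shows activation above 250% relative to neutral control wells; inactive = the rest, any valid replicate at or below 250%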
Numbers stand for hits; . = inactive; ? = inconclusive; / = no result given. Rows were chosen to be rich in hits. Some 4.8% of all compounds tested hit in one or more screens of this group.

SMILES | ALR H2O2 inh | HIF act | AI-2 QS modul | Mot1-301 SUMO
Cc1ccc(-c2nn(-c3ccccc3)cc2/C=N/NC(=O)c2ccc(Br)o2)cc1 | / | . | . | .
O=C(c1ccco1)N1CCN=C1SCc1cccnc1 | 99 | . | . | .
CN1CCN(/N=C/c2ccc(N(C)c3ccccc3)cc2)CC1 | 99 | . | . | .
Cc1cc(Nc2ccc3c(c2)OCCO3)c2ccccc2n1 | / | / | . | .
Cc1ccccc1NC(=O)CSc1nnc(NC(=O)c2ccco2)s1 | . | . | . | .
CC(C(=O)NC(=O)NC1CCCCC1)N1CCN(c2ccccn2)CC1 (stereo unspecified) | . | . | . | /
Nc1cc(S(=O)(=O)Nc2ccc(Br)cc2)ccc1Cl | . | . | -76 | /
Cc1ccc(O)c(N=Nc2nccs2)c1 | . | / | / | .
Cc1nc(N)c(CC(Br)CBr)c(Cl)n1 (stereo unspecified) | . | / | . | .
O=C(N/N=C\c1cc(Br)cs1)c1ccncc1 | . | . | . | .
NC(=O)/C(N=Nc1ccccc1)=N/Nc1ccccc1 | . | . | . | .
Cc1ccc2nc(NC(=O)c3ccccn3)sc2c1 | . | . | . | .
Cc1ccc(N2C(=O)CC(NNC(=O)c3cccc(S(=O)(=O)N4CCCC4)c3)C2=O)cc1 (stereo unspecified) | 95 | . | . | .
O=C(CSc1ncc(-c2ccccc2)[nH]1)Nc1cccc(O)c1 | 99.0 | . | . | .
O=C(OCC(=O)N1CCCc2ccccc21)c1ccccc1NCCO | . | . | . | .
CCOc1ccc(S(=O)(=O)N2CCN(C(=O)CCOc3ccccc3C)CC2)cc1 | . | . | . | .
Cn1c(=O)c2[nH]c(N=NNc3ccccc3F)nc2n(C)c1=O | 98.2 | . | . | .
O=[n+]1cc(-c2cc3ccccc3o2)n([O-])c2c1CCCC2 | 98.0 | . | . | .
O=[N+]([O-])c1cccc(S(=O)(=O)N2CCCCC2c2cccnc2)c1 (stereo unspecified) | . | . | . | .
COc1ccc(N/N=C(/C#N)S(=O)(=O)C(C)(C)C)cc1 | 98 | . | . | .
O=C(O)c1cccc(NC(=S)NC(NC(=O)c2ccccc2[N+](=O)[O-])C(Cl)(Cl)Cl)c1 (stereo unspecified) | . | . | . | .
Cn1c(=O)cc(C(=O)N/N=C/c2ccc(F)cc2)[nH]c1=O | . | 12 | . | .
CCCCn1c(N)c(N(CCC(C)C)C(=O)C2CC(=O)N(CCc3ccc(OC)c(OC)c3)C2)c(=O)[nH]c1=O (stereo unspecified) | . | . | . | .
O=C(CSc1ncc(-c2ccccc2)[nH]1)Nc1ccccc1F | . | . | . | .
Cc1c(C(=O)N2CCCCC2)c(S(=O)(=O)NCc2ccc(N(C)C)cc2)c(C)n1C | 98.4 | . | . | .
SMILES | ALR H2O2 inh | HIF act | AI-2 QS modul | Mot1-301 SUMO
O=C(CN(C(=O)CNC(=O)c1cccs1)c1ccc(F)cc1)NC1CCCCC1 | . | . | . | .
COc1cc(SC)ccc1C(=O)N1CCN(c2ccccc2F)CC1 | . | . | . | .
Cn1cc(Br)c(C(=O)N/N=C/c2cc3c(cc2Cl)OCO3)n1 | / | . | . | /
CCN1CCN(C(=O)CCc2nnc3ccc(N4CCN(c5cccc(OC)c5)CC4)nn23)CC1 | 99 | . | . | .
O=C(CSCc1ccccc1Cl)N/N=C/c1ccco1 | . | . | . | .
O=C(CCNS(=O)(=O)c1ccc(Br)cc1)NCc1ccco1 | / | . | . | .
Cc1ccc(C2=NNC(=O)C(c3ccc(Cl)cc3)C2)cc1 (stereo unspecified) | . | . | -84 | .
COc1ccc(S(=O)(=O)N2CCOC23CCN(S(=O)(=O)c2cc(C)ccc2OC)CC3)cc1 | . | . | . | .
CC(=O)Nc1ccc(-n2cc(-c3ccccc3)[nH]c2=S)cc1 | 99.2 | . | . | .
CCn1c2ccc(C)cc2c2nnc(NN)nc21 | 99 | . | . | .
CC(C)(C)c1ccc(NC(=O)C2=CC=CN3CCS(=O)(=O)N=C23)cc1 | . | / | / | .
Cc1oc(-c2ccccc2F)nc1CS(=O)(=O)CC(=O)NCCCN1CCN(C)CC1 | . | . | . | .
O=C(Nc1cccc(Cl)c1)c1ccc(=O)[nH]n1 | / | . | . | .
Nc1ccc(-c2nc3ccc([N+](=O)[O-])cc3[nH]2)cc1 | 97 | . | . | .
COc1ccc(-c2nc(CS(=O)(=O)CC(=O)NCCCN3CCN(C)CC3)c(C)o2)cc1 | 99 | . | . | .
CCOC(=O)c1ccc(NC(=O)CSc2nc(C)cc(=O)[nH]2)cc1 | 98.8 | . | . | .
O=C(c1ccc2c(c1)OCO2)N1CCN(c2ccc(Cl)cc2)CC1 | . | . | . | .
Cc1cccc(N/N=C/c2ccncc2)c1 | 99 | . | . | .
COc1ccc(CCC(=O)Nc2ccc3c(c2)OCO3)cc1OC | / | . | . | .
Cc1cc(C(=O)Nc2ccc3ccccc3c2)c(C)o1 | / | . | . | .
Cc1ccc(/C=N/Nc2ccc(C(=O)O)cc2)s1 | 99 | . | -95 | .
Cc1cccc(N=c2oc3cc(O)ccc3cc2C(N)=O)c1 | 94 | . | . | .
Cc1ccc(CNc2ccc3c(c2)ncn3C(C)(C)C)cc1 | 89 | . | . | .
COc1ccc(S(=O)(=O)Cc2ccc(C(=O)N3CCN(c4ccccc4)CC3)o2)cc1 | 89 | / | . | .
CC(=O)Nc1ccc(S(=O)(=O)NNC(=O)COc2ccc(C(C)(C)C)cc2)cc1 | 97 | . | . | .
SMILES | ALR H2O2 inh | HIF act | AI-2 QS modul | Mot1-301 SUMO
C=CCOc1ccc(/C=C\c2nc(O)c([N+](=O)[O-])c(=O)[nH]2)cc1OC | . | . | . | .
c1cncc(Nc2c3ccccc3nc3ccccc23)c1 | . | . | . | .
COc1ccc2c(COC(=O)[C@H](C)NS(=O)(=O)c3ccccc3F)cc(=O)oc2c1 | . | / | / | .
COc1cc(C(=O)NCC(c2cccnc2)N2CCN(c3ccc(F)cc3)CC2)cc(OC)c1OC (stereo unspecified) | . | . | . | .
COc1ccc(N2CCN(C(=O)CCc3nnc4ccc(N5CCCC5)nn34)CC2)cc1 | ? | . | . | .
COc1ccc(-c2nc(C#N)c(N3CCCCCC3)o2)cc1OC | . | . | . | 348
CCc1ccc(NC(=O)/C(C#N)=C\c2ccc(OC)c(C(=O)O)c2)cc1 | 99 | . | . | .
CCn1c(CSCc2ccc(Cl)cc2)n[nH]c1=S | . | . | . | .
COCCN=c1scc(-c2ccccc2)n1/N=C/c1c[nH]c2ccccc12 | . | . | . | .
Cc1cc(C)nc(SCC(=O)c2ccc(O)c(O)c2)n1 | . | . | . | .
Cc1ccc2nc(-c3cccnc3)c(Nc3ccccc3C)n2c1 | 82 | . | . | .

Screens: PubChem, Broad Institute
